Results from the supplement of paper PMC6555819.

System: VDR:RXRa (NR concentration 270 nM, RXRa partner concentration 90 nM)
Experiment: PBM binding z-score (relative to random genomic background probes); higher = stronger binding; sequences stand for … in GC…GCGATTGACAGCGTAGAATGAAGG
Experimental: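 Protein-binding microarray (Agilent 4x180K custom design, double-stranded 60-nt probes: 5' GC cap, 34-nt variable region, 24-nt constant primer region; full probe sequence given). Purified or IVT nuclear receptor:RXRα heterodimers (3:1 NR:RXRα, mostly 270:90 nM) or homodimers were incubated for 1 h in PBS with 2% milk and no ligand, then detected with Alexa488 antibodies. Fluorescence from o1-orientation probes (~5 replicates averaged) was converted to z-scores against 500 random hg19 background probes. Variable regions are seed direct-repeat (DR0–DR5) sites, all their single-nucleotide variants and half-site ablations.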

Sequence | PBM binding z-score
CGTAAAAGTTCAACTAAGGTAACGTAAAGCACGC | 4.33
ACTACTAGTTGACTTAGGGCAACCGATACGACGC | 0.191
TCTTGTGGATCAAAGGTTAAGAAAGCCGAAGCCT | 1.54
CGAACGAGGACATGAGTTGATAGCAAATGCCGAT | 0.112
TCTTGTAGATCAACAGGAGGTTAAGAACGATCGA | 0.419
TCTTGTAGATCAAAGGCTAAGAAAGCCGAAGCCT | -0.203
TAGCCTAGGTCAGTCAGGGGCCAGTATAGAAAGC | 0.785
AACTCTAGGTAAAGATAGTTCAGTGAATGCAAAT | 0.688
CCTGCTAGGTCAATGGTCAGATAAAGCAGCTCGC | 0.927
GTACCAAGGTGAATAGGTCCTTGATGAGTAGGCG | 0.968
CCTGCTAGGTCAATAGTCAGCTAAAGCAGCTCGC | 0.487
TCGAGTTGGTTACCAATGGGGCATTCAGCTTTCT | -0.461
AGTCAAAGTCCATCTAGGTAACGTAAGATATGCT | 0.131
ATCGAAAGGTCGAAGGCGAGTATACCCACCCGAA | 2.22
ATCGAAAGGTCGAGGTCAGTATAGAGAAAGGGAA | 4.49
CGAACTAGGTCAGAACAGGACAATGAAGGATGAT | 1.11
CGTCCAAGGTCAAGGTCAGTGAAAGAGACTCGAA | 4.7
AATACAGGGTCATGGTAGGCCAGAGTACGCACAG | 4.95
AGTCAAAGTTCATCTACGTAACGTAAGATATGCT | 4.77
GCTCGGCGGACAAGGTCAGAGCTTTGTCCGTAGA | 0.376

Sequence | PBM binding z-score
GGAACGAGGGCGTTCGAGTTGATAGCATGGCGAT | 2.22
TAGCCTAGGTCTTTCAGGGGCCAGTATAGAAAGC | -0.481
TCTTGTTGATCAGCAGGTTAAGAAAGCTGGCCAA | 0.36
CGTACGAGGGCATGAGTTGATAGCAAATGCCGAT | 1.36
GCTATTAGTTGATAGGGCAACCGAATGATTCTCG | -0.195
AGAATGAGGTTATGCGTAGATCAGGGAAGAAAGT | 1.15
ATATGTAGGTTAAGGGGCATTCAGGTTGGTTCGC | 2.2
CCGACTGGGGCAGTAAGGTTACCATACCATCCGG | 0.907
GCTAGTTGGTCAGTAAGAGGTCACACACCGGTCG | 4.12
CGTCCAAGGTCAGGGAGGTCAGTGAATGCCGAGT | 7.3
ACTAGCAGGCCAAGTTTGGGCCACTCAAACAAAG | -0.648
CCTCGGAGGACAGAAGGTAAGAGCTGTCCGCTTT | -0.622
TCATATCGGTAAAGGTGAAAGTCGAACGATATGA | 0.691
GCGACTGGGGCAAAGCTGGTTACCATAAGGTTGG | -0.475
TTACCAAGGTGGAGGTCGTTGATCCCTCTGTAGA | 1.65
TAGCCTAGGTCATGGGCCAGTATGCCACGCGAAC | 1.98
CAAACTAGGTCAAAGGACAAAGTCGAGCCAACCA | 1.96
TCATATAGGTAAAGGTGAAACTCGAACGATATGA | 0.901
CGAACTAGGTCATTGACAGGATAGTGAATAGTAA | 1.64
ATCTCTAGTTAACAAGTTCAGTGAAAGAGAGGAC | 2.52
